Sampled rows, rich in hits. Any-hit rate of the full collection: about 21%.
Pf growth 48h – P. falciparum growth inhibition at 48 hours (one generation); P. falciparum luciferase growth in erythrocytes, 48 h; Potency, µM (titrated, usually from 28.7 µM), actives largely listed as inhibitors; actives 5.9% (n = 310,000)
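A one-generation exposure of luciferase-tagged malaria parasites in RPMI 1640/Albumax erythrocyte culture, 37 C and 5% CO2. Inhibition is inferred from decreased luminescence after adding detection reagent.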
Cycloheximide cs – counter-screen for Shiga toxin inhibitors: cycloheximide protein synthesis inhibition; cell reporter, cycloheximide protein synthesis inhibition counterscreen; max response, %; actives 12% (n = 300,000); AID 2314; in the data active means max response mostly above about 13%, no sharp cut-off; inactive means mostly below about 14%; further: read at 38.3 µM for the half of the compounds with a filed dose
SARS PLpro yeast – SARS-CoV PLP inhibition in yeast. actives 0.19% (n = 330,000). S. cerevisiae expressing SARS-CoV PLpro, growth rescue. Potency, µM (titrated, usually from 32.9 µM), hits mostly activators; calls by dose curve; further: nearly all actives have a fitted effect of over 55% in size
Pf growth 96h – P. falciparum growth inhibition at 96 hour, primary screen for plastid delayed-death inhibitors; P. falciparum luciferase reporter growth, 96 h; Potency, µM (titrated, usually from 28.7 µM), hits mostly inhibitors; actives 6.9% (n = 320,000)
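Compounds incubated with erythrocytes infected by luciferase-expressing P. falciparum (2% hematocrit, 0.05% parasitemia final) for 96 hours, 37 C in 5% CO2. Growth inhibition scored as decreased luciferase luminescence.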
Shiga inhibitor – inhibitors of Shiga toxin in Vero cells. inhibition, % at 38.7 µM. actives 9.2% (n = 290,000). Vero cells, Shiga toxin protein synthesis inhibition reporter; in the data active means inhibition mostly above about 28%, no sharp cut-off; inactive means mostly below about 43%
NS1 function inh – inhibitors of influenza NS1 protein function; actives 0.4% (n = 270,000); Potency, µM (top dose mostly 46.1 µM); AID 2326; calls by dose curve; further: actives are rising curves; nearly all actives have a fitted effect of over 50% in size
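OD600 was taken as the measure of yeast growth restored by compound in an NS1-expressing S. cerevisiae strain. Cells had been washed out of glucose medium and diluted 1:100 into galactose -URA medium, pH 6.0.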
Large screens that a line does not name were inactive; ! = a repeat was not active. Unless noted, the call rests on the fitted dose curve; in most records, active means well fitted inhibition curve with a large enough effect; inconclusive means small, poorly fitted or top-dose-only effect, or another doubt; inactive means no such curve, though single readings can be large or run the other way.

CCCCCCCCNC(=O)c1cnccn1	none
COc1ccc(OCCC(=O)N2CCOCC2)cc1	none
Cc1cc(C(=O)NCCC(c2ccccc2)c2ccccc2)c(C)o1	Cycloheximide cs 26, Pf growth 96h inconclusive (no result: Pf growth 48h)
Cc1ccc(S(=O)(=O)N2[C@@H](c3ccc(F)cc3)C(C(=O)O)=CC[C@H]2c2ccc3c(c2)OCO3)cc1	Pf growth 48h inconclusive, Pf growth 96h 12µM (no result: Cycloheximide cs, Shiga inhibitor, NS1 function inh)
O=C(CCN1CCN(c2ccccc2F)CC1)Nc1ccccc1F	Cycloheximide cs 18, SARS PLpro yeast inconclusive
Cc1ccc(Nc2nc(/N=C/NO)n[nH]2)cc1C	Cycloheximide cs 27, Shiga inhibitor 65 (no result: NS1 function inh)
O=C(Nc1ccc(N2CCOCC2)c(S(=O)(=O)Nc2ccccc2Cl)c1)c1ccc(F)cc1	none (no result: Pf growth 48h, Cycloheximide cs, Pf growth 96h, Shiga inhibitor, NS1 function inh)
NC(=O)CSC1=Nc2ccccc2C2=NC(CC(=O)NCc3cccs3)C(=O)N12 (stereo not given)	none
CCCCNC(=S)Nc1ccc2nc3n(c(=O)c2c1)CCCCC3	Cycloheximide cs 22
CC(C)CNC(=O)[C@@H]1CSC2c3ccccc3C(=O)N21 (stereo not given in full)	none
Cc1ccc(S(=O)(=O)NC(=O)Nc2cc(C(C)(C)C)on2)cc1	none
C/C(=N\Nc1ccc(Cl)c(C(=O)O)c1)c1ccc2c(c1)OCO2	Cycloheximide cs 88, Shiga inhibitor active (no result: NS1 function inh)
Cc1ccccc1NC(=O)Cc1nnc(SCC(=O)NC2CCCC2)n1C	none
Cc1ccc(Nc2nc(CSc3nnc(-c4ccccc4C)n3C)cs2)cc1	Cycloheximide cs 45.1, Shiga inhibitor 79.7
Cc1cccc(C)c1OCC(O)CN1CCC(CN2C(=O)c3cccc4cccc(c34)C2=O)CC1 (stereo not given)	Pf growth 48h inconclusive (no result: Pf growth 96h)
COCc1ccc(C(=O)N2CCCC(C(=O)c3cc(F)ccc3F)C2)s1 (stereo not given)	Pf growth 48h inconclusive, Pf growth 96h inconclusive
N/C(=N\OC(=O)c1cccc2ccccc12)c1ccccn1	Cycloheximide cs 57, Shiga inhibitor 95
COc1ccc(CN(C2CCCCC2C)S(=O)(=O)c2ccc(S(=O)(=O)N(C)C)cc2)cc1OC (stereo not given)	Pf growth 48h 13.1µM, Pf growth 96h inconclusive, NS1 function inh inconclusive
COc1ccc(C(=O)NC(=S)NCc2ccco2)cc1OC	Pf growth 96h 7.4µM
O=C(Nc1nccs1)C1CC=CC2CCN(Cc3ccc(Cl)c(Cl)c3)C(=O)C21 (stereo not given)	none (no result: Pf growth 48h, SARS PLpro yeast, Pf growth 96h, NS1 function inh)
O=C(Nc1cnc2ccccc2c1)C1COc2ccccc2O1 (stereo not given)	Cycloheximide cs 31, Shiga inhibitor 80
O=C1CSC(c2ccccc2)N1Cc1ccccc1 (stereo not given)	Pf growth 96h inconclusive
CC(NC(=O)C1CCCCC1)C(=O)NC1=NCCS1 (stereo not given)	none (no result: Pf growth 96h)
CCOC(=O)c1cnc2cc(-c3ccc(Br)cc3)nn2c1C	Cycloheximide cs 22, Pf growth 96h 13µM
CC(=O)Nc1ccc(NC(=O)c2sc3nc4n(c(=O)c3c2C)CCCCC4)cc1	Pf growth 96h inconclusive (no result: NS1 function inh)
CCOc1cc(/C=N\Nc2ncc(F)c(N3CCOCC3)n2)ccc1Oc1nc(Cl)ncc1F	Pf growth 48h 1.7µM, Cycloheximide cs 42, Pf growth 96h 1.9µM, Shiga inhibitor 100
O=C(Nc1ccc(Cl)c(Cl)c1)Nc1nnc(CC2=CCCCC2)s1	Pf growth 48h inconclusive, Pf growth 96h inconclusive
Cc1cc(NC(NC(=O)c2ccco2)(C(F)(F)F)C(F)(F)F)no1	Pf growth 96h inconclusive
CNC(=O)c1cc2c(s1)-c1ccccc1CC2	Cycloheximide cs 48.8, Shiga inhibitor 99.8
CC(C)c1ccc(/C=N\NC(=O)c2ccc(Cn3cccn3)o2)cc1	Cycloheximide cs 54, Shiga inhibitor 71
Cn1c(N)c(C(=O)CSc2nnc(Cc3cccs3)n2C2CC2)c(=O)n(C)c1=O	Pf growth 48h 5.2µM, Pf growth 96h 3.3µM (no result: Cycloheximide cs, Shiga inhibitor, NS1 function inh)
CCOc1cc(/C=N/NC(=O)COc2cccc(C)c2)ccc1OC(=O)c1cccs1	none
COC(=O)c1cc(CNC(=O)c2cccc(Cl)c2Cl)ccc1OC	none
CCOC(=O)c1[nH]cnc1C(=O)Nc1ccc(Cl)cc1	Pf growth 96h inconclusive
CCOc1ccc(S(=O)(=O)N2CCN(C(=O)c3cc(S(=O)(=O)N4CCOCC4)ccc3C)CC2)cc1	Pf growth 48h 8.3µM, Pf growth 96h 3.7µM (no result: Cycloheximide cs, Shiga inhibitor, NS1 function inh)
COc1ccc(CCNC(=O)C2CCCN(S(=O)(=O)c3cnc[nH]3)C2)cc1OC (stereo not given)	Pf growth 96h 13µM, NS1 function inh inconclusive (no result: Pf growth 48h)
Cc1nc(/C(N)=N/OC(=O)c2c(-c3ccccc3Cl)noc2C)cs1	Pf growth 48h inconclusive, Pf growth 96h 10µM
COc1ccc(Br)cc1C(=O)Nc1ccc(C(=O)O)cc1	none
COc1ccc(C(=O)NC(=S)NCc2ccco2)cc1	Cycloheximide cs 22, Shiga inhibitor 44
COc1cccc(NC(=O)c2ccc(-n3cnnn3)cc2)c1	Pf growth 96h 4.1µM
CCOc1ccc2cc(C#N)c(SCC(=O)N3CCC(C)CC3)nc2c1	Pf growth 48h 9.3µM
CCOc1ccc2oc(C(=O)N3CCN(Cc4ccccc4)CC3)c(C)c2c1	none
Cc1ccccc1OCC(O)CN1CCN(CCN2C(=O)c3cccc4cccc(c34)C2=O)CC1 (stereo not given)	Pf growth 96h inconclusive
CCc1c(C)nc2ncnn2c1NCCc1ccc(Cl)cc1	Pf growth 48h inconclusive
C=CCN(C(=O)CNC(=O)c1ccco1)C(C(=O)NC1CCCC1)c1ccc(OC)cc1 (stereo not given)	none
O=C(Nc1ccc(Cl)cc1)OCc1cn(-c2ccc(Cl)cc2)nn1	none
Cc1cccc(C)c1OCC(=O)NNC(=O)CNC(=O)c1ccc(OC(F)F)cc1	none (no result: Cycloheximide cs, Shiga inhibitor, NS1 function inh)
COc1ccc(CNC(=O)/C=C/c2ccc(OCCCF)cc2)cc1	Pf growth 48h inconclusive
COC(=O)c1ccc(S(N)(=O)=O)o1	none
O=C(N/N=C/c1c[nH]c2ccccc12)c1sc2ccccc2c1Cl	Cycloheximide cs 25.3, Shiga inhibitor 18.8
COc1ccc(CC(=O)O/N=C(\N)c2ccccn2)cc1OC	Cycloheximide cs 35, Shiga inhibitor 55
O=C(Nc1ccccc1Cl)NC1CCCCCCC1	Cycloheximide cs 39.7, Pf growth 96h inconclusive, Shiga inhibitor 57.5
COc1ccc(O)c(/C=N/NC(=S)Nc2cccnc2)c1	Pf growth 48h inconclusive, Cycloheximide cs 34, Pf growth 96h 0.52µM, Shiga inhibitor 91 (no result: NS1 function inh)
C=CCn1c2ccccc2c2nnc(SC(CC)C(=O)Nc3sc4c(c3C#N)CCCC4)nc21 (stereo not given)	Cycloheximide cs 24 (no result: Pf growth 96h)
COc1ccc(Cl)cc1NC(=O)NCc1ccccn1	none
C=CCSC1=NNC(c2ccc(C(C)(C)C)cc2)=NN1	Cycloheximide cs 32, Shiga inhibitor 79

Screening data deposited in PubChem BioAssay by National Center for Advancing Translational Sciences (NCATS).
